About 2,000 (36%) of roughly 5,500 compounds were called active. Roughly 18% stayed inconclusive and do not appear here. Rule as the data show it: active = normalized growth mostly below about 0.91 (no sharp cut-off); inconclusive = no clear call, values can overlap the other calls; inactive = mostly above about 0.92. The list shows a part of the results.
Experiment: chemical genetic growth profiling, strain panel (AID 1159580);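 also: tested at 20 µM; growth read once vehicle control cultures reached saturation at 30 °C; 1 = growth at the plate median or of vehicle wells; lower values mean less growth of the strain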
Settings: growth OD

Measured: normalized growth

CC(C)(C)OC(=O)N1CCC(C(N)=O)CC1
inactive: S. cerevisiae deletion strains, locus YAL013W, strain DEP1, hits give low values 0.997 | S. cerevisiae deletion strains, locus YBR229C, strain ROT2, hits give low values 1.01 | S. cerevisiae deletion strains, locus YCL061C, strain MRC1, hits give low values 1.02 | S. cerevisiae deletion strains, locus YDL101C, strain DUN1, hits give low values 1.01 | S. cerevisiae deletion strains, locus YDR150W, strain NUM1, hits give low values 1.01 | S. cerevisiae deletion strains, locus YEL061C, strain CIN8, hits give low values 1.01 | S. cerevisiae deletion strains, locus YGR078C, strain PAC10, hits give low values 1.01 | S. cerevisiae deletion strains, locus YHR030C, strain SLT2, hits give low values 1.08 | S. cerevisiae deletion strains, locus YHR087W, strain rtc3, hits give low values 1.01 | S. cerevisiae deletion strains, locus YJR043C, strain POL32, hits give low values 1.01 | S. cerevisiae deletion strains, locus YJR075W, strain HOC1, hits give low values 1.01 | S. cerevisiae deletion strains, locus YLR039C, strain RIC1, hits give low values 1.04 | S. cerevisiae deletion strains, locus YLR058C, strain SHM2 (second series), hits give low values 1.01 | S. cerevisiae deletion strains, locus YLR085C, strain ARP6, hits give low values 1.02 | S. cerevisiae deletion strains, locus YLR262C, strain YPT6, hits give low values 1.07 | S. cerevisiae deletion strains, locus YML094W, strain GIM5, hits give low values 1.03 | S. cerevisiae deletion strains, locus YMR219W, strain ESC1, hits give low values 1.01 | S. cerevisiae deletion strains, locus YMR263W, strain SAP30, hits give low values 1.02 | S. cerevisiae deletion strains, locus YMR307W, strain GAS1, hits give low values 1.04 | S. cerevisiae deletion strains, locus YNL153C, strain GIM3, hits give low values 1.01 | S. cerevisiae deletion strains, locus YNL298W, strain CLA4 (second series), hits give low values 1.03 | S. cerevisiae deletion strains, locus YNL322C, strain KRE1, hits give low values 1.02 | S. cerevisiae deletion strains, locus YNR030W, strain Alg12, hits give low values 1.03 | S. cerevisiae deletion strains, locus YPL055C, strain LGE1, hits give low values 1.01 | S. cerevisiae deletion strains, locus YPL241C, strain CIN2, hits give low values 1.03 | S. cerevisiae deletion strains, locus YPR135W, strain CTF4, hits give low values 0.974 | S. cerevisiae strains, strain wild type, hits give low values 1.02
